Records with an inconclusive call do not appear. Active and inactive are the calls of the source. Calls come from the whole dose curve; as a rule, active = well fitted curve in the direction sought with a large enough effect; inconclusive = small, poorly fitted or top-dose-only effect, or another doubt; inactive = no such curve, though single readings can be large; an effect the other way counts as inactive or inconclusive.
What was measured:
[1] = Quantitative High-Throughput drug screen in 47 multiple myeloma cell lines against the NCATS MIPE library collection: ARD_JJKsccE7 cell viability assay (AID 1918929); conditions: ARD myeloma cell line viability, CellTiter-Glo, 48 h; series mostly up to 45.8 µM
Method in brief: (§1)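 Myeloma cells (500 per well) were exposed to MIPE 4.0 compounds by pin transfer and incubated 48 hours at 37C, 5% CO2. Viability was read as ATP by CellTiter-Glo luminescence, normalised to DMSO (100%) and media-only (0%) wells.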

[2] = Quantitative High-Throughput drug screen in 47 multiple myeloma cell lines against the NCATS MIPE library collection: KMM1_JCRB cell viability assay (AID 1918960); conditions: KMM1 myeloma viability, CellTiter-Glo ATP luminescence, 48 h; series mostly up to 45.8 µM; note: nearly all actives have a fitted effect of over 30% in size
Method in brief: (§2)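 Myeloma cells at 500 per well in 1536-well format treated with MIPE 4.0 library by pin transfer for 48 h at 37C, 5% CO2. Viability from ATP luminescence (CellTiter-Glo), normalized to DMSO (100%) and media-only (0%) wells.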

[3] = Quantitative High-Throughput drug screen in 47 multiple myeloma cell lines against the NCATS MIPE library collection: H1112_PLB cell viability assay (AID 1918967; note: nearly all actives have a fitted effect of over 30% in size); conditions: H1112 myeloma cells viability, ATP luminescence, 48 h; series mostly up to 45.8 µM
Method in brief: as §1

[4] = Quantitative High-Throughput drug screen in 47 multiple myeloma cell lines against the NCATS MIPE library collection: Delta47_JCRB cell viability assay (AID 1918925; note: nearly all actives have a fitted effect of over 45% in size); conditions: Delta47 myeloma viability, CellTiter-Glo ATP, 48 h; series mostly up to 45.8 µM
Method in brief: as §1

[5] = Quantitative High-Throughput drug screen in 47 multiple myeloma cell lines against the NCATS MIPE library collection: AMO1_DSMZ cell viability assay (AID 1918927; note: nearly all actives have a fitted effect of over 30% in size); conditions: AMO1 myeloma cells viability, CellTiter-Glo ATP luminescence, 48 h; series mostly up to 45.8 µM
Method in brief: as §1

[6] = Quantitative High-Throughput drug screen in 47 multiple myeloma cell lines against the NCATS MIPE library collection: ARP1_JJKsccF8 cell viability assay (AID 1918928; note: nearly all actives have a fitted effect of over 40% in size); conditions: ARP1 myeloma cells viability, CellTiter-Glo ATP, 48 h; series mostly up to 45.8 µM
Method in brief: as §2

[7] = Quantitative High-Throughput drug screen in 47 multiple myeloma cell lines against the NCATS MIPE library collection: Karpas417_ECACC cell viability assay (AID 1918961); conditions: Karpas417 myeloma viability, CellTiter-Glo ATP luminescence, 48 h; viability (% of DMSO): at 45.8 µM (top of the series)
Method in brief: (§3)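 Myeloma cell lines, 500 cells per well, exposed to MIPE 4.0 library compounds for 48 h at 37C, 5% CO2. Viability from ATP by CellTiter-Glo luminescence; normalised to DMSO (100%) and media-only (0%) wells.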

[8] = Quantitative High-Throughput drug screen in 47 multiple myeloma cell lines against the NCATS MIPE library collection: JIM3_ECACC cell viability assay (AID 1918963; note: nearly all actives have a fitted effect of over 35% in size); conditions: JIM3 myeloma viability, CellTiter-Glo ATP, 48 h; series mostly up to 45.8 µM
Method in brief: as §3

[9] = Quantitative High-Throughput drug screen in 47 multiple myeloma cell lines against the NCATS MIPE library collection: JIM1_ECACC cell viability assay (AID 1918964); conditions: JIM1 myeloma viability, CellTiter-Glo ATP luminescence, 48 h; series mostly up to 45.8 µM
Method in brief: as §1

[10] = Quantitative High-Throughput drug screen in 47 multiple myeloma cell lines against the NCATS MIPE library collection: INA6_PLB cell viability assay (AID 1918965; note: nearly all actives have a fitted effect of over 55% in size); conditions: INA6 myeloma viability, CellTiter-Glo ATP luminescence, 48 h; series mostly up to 45.8 µM
Method in brief: as §3

[11] = Quantitative High-Throughput drug screen in 47 multiple myeloma cell lines against the NCATS MIPE library collection: JJN3_DSMZ cell viability assay (AID 1918966; note: nearly all actives have a fitted effect of over 50% in size); conditions: JJN3 myeloma cells viability, CellTiter-Glo ATP, 48 h; series mostly up to 45.8 µM
Method in brief: as §1

[12] = Quantitative High-Throughput drug screen in 47 multiple myeloma cell lines against the NCATS MIPE library collection: Karpas25_ECACC cell viability assay (AID 1918968; note: nearly all actives have a fitted effect of over 35% in size); conditions: Karpas25 myeloma viability, CellTiter-Glo ATP, 48 h; series mostly up to 45.8 µM
Method in brief: as §1

[13] = Quantitative High-Throughput drug screen in 47 multiple myeloma cell lines against the NCATS MIPE library collection: EJM_DSMZ cell viability assay (AID 1918926; note: nearly all actives have a fitted effect of over 30% in size); conditions: EJM myeloma cell viability, CellTiter-Glo ATP, 48 h; series mostly up to 45.8 µM
Method in brief: as §1

[14] = Quantitative High-Throughput drug screen in 47 multiple myeloma cell lines against the NCATS MIPE library collection: FR4_PLB cell viability assay (AID 1918924; note: nearly all actives have a fitted effect of over 35% in size); conditions: FR4_PLB myeloma cells viability, CellTiter-Glo ATP, 48 h; series mostly up to 45.8 µM
Method in brief: as §3

[15] = Quantitative High-Throughput drug screen in 47 multiple myeloma cell lines against the NCATS MIPE library collection: Karpas620_DSMZ cell viability assay (AID 1918959); conditions: Karpas620 myeloma viability, CellTiter-Glo ATP luminescence, 48 h; series mostly up to 45.8 µM; note: nearly all actives have a fitted effect of over 30% in size
Method in brief: as §3

Measured: Potency
Potency is the fitted concentration of half-maximal effect.

O=S(=O)(c1cccc2cnccc12)N1CCCNCC1
inactive: [1] | [2]
active: [3] 16.6 µM

CCOC(=O)[C@H](CCc1ccccc1)N[C@H]1CS[C@H](c2cccs2)CN(CC(=O)O)C1=O
inactive: [8]
active: [4] 2.96 µM | [5] 1.32 µM | [6] 11.8 µM | [2] 1.05 µM | [7] 0.264 µM | [9] 1.32 µM | [10] 2.96 µM | [11] 16.6 µM | [3] 13.2 µM | [12] 5.9 µM

O=C(N[C@H](CO)[C@H](O)c1ccc([N+](=O)[O-])cc1)C(Cl)Cl
not listed: [1] | [7] | [9] | [14] | [15]
inactive: all other assays above

N[C@@H](Cc1ccc(O)c(O)c1)C(=O)O
inactive: [14] | [13] | [15] | [2] | [8] | [3] | [12]

CS(=O)(=O)c1ccc([C@@H](O)[C@@H](CO)NC(=O)C(Cl)Cl)cc1
active: [1] 13.2 µM | [8] 9.35 µM | [10] 11.8 µM | [12] 16.6 µM
inactive: [14] | [13] | [3]

CCCCOc1ccc(CC(=O)NO)cc1
active: [13] 5.26 µM | [5] 11.8 µM | [6] 13.2 µM | [15] 18.7 µM | [3] 8.33 µM | [12] 6.62 µM

CC1CC2C3CCC4=CC(=O)C=C[C@]4(C)[C@@]3(F)[C@@H](O)C[C@]2(C)[C@@]1(O)C(=O)CO (stereo partly specified)
active: [5] 0.833 µM | [9] 0.0023 µM | [12] 0.209 µM
inactive: [13] | [8] | [3]

O=C(O)c1ccc(-n2nc(-c3ccccc3O)nc2-c2ccccc2O)cc1
active: [14] 23.5 µM | [5] 29.6 µM | [8] 18.7 µM | [10] 18.7 µM | [12] 16.6 µM
inactive: [7]

Reference: PubChem BioAssay (NCATS)
